Inconclusive results are not listed. The source made the active and inactive calls. The call rests on the fitted dose curve; in most records, active means well fitted inhibition curve with a large enough effect; inconclusive means small, poorly fitted or top-dose-only effect; inactive means flat fitted curve, though single readings scatter.
Tests used:
[1] = molecular target: Luciferin 4-monooxygenase (Photinus pyralis) (UniProt P08659); experiment: Biochemical firefly luciferase enzyme assay for NPC (AID 624030);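 further: purified P. pyralis luciferase at 10 nM with luciferin and ATP substrate; nearly all actives have a fitted effect of over 70% in size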
Method in brief: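 Direct inhibition of firefly luciferase enzyme (10 nM final, 50 mM Tris Acetate) assessed by luminescence within 5 minutes. Percent activity scaled between DMSO and PTC124 positive control, with concentration-effect curves classified by fit quality and response.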

CP211 = experiment: qHTS profiling for inhibitors of Plasmodium falciparum proliferation (AID 504749); further: nearly all actives have a fitted effect of over 60% in size; further: potency means the concentration at half of the fitted maximal effect; conditions: P. falciparum in erythrocytes, SYBR Green DNA, 72 h; series mostly up to 12.8 µM
Method in brief: (§1)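 In a 72 h erythrocytic culture (37 C, humidified, 5% CO2) at 2.5% hematocrit and 0.3% starting parasitemia, compounds were tested; SYBR Green I in detergent lysis buffer stained parasite DNA overnight.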

CP237 = experiment: as above; conditions: P. falciparum in erythrocytes, SYBR Green DNA, 72 h; series mostly up to 12.8 µM
Method in brief: as §1

CP268 = experiment: as above; conditions: P. falciparum in erythrocytes, SYBR Green DNA, 72 h; series mostly up to 12.8 µM
Method in brief: as §1

CP269 = experiment: as above; conditions: P. falciparum in erythrocytes, SYBR Green DNA, 72 h; series mostly up to 12.8 µM
Method in brief: as §1

DIV14 = experiment: as above; conditions: P. falciparum in erythrocytes, SYBR Green DNA, 72 h; series mostly up to 12.8 µM
Method in brief: as §1

DIV17 = experiment: as above; conditions: P. falciparum in erythrocytes, SYBR Green DNA, 72 h; series mostly up to 12.8 µM
Method in brief: as §1

P93_24 = experiment: as above; conditions: P. falciparum in erythrocytes, SYBR Green DNA, 72 h; series mostly up to 12.8 µM
Method in brief: as §1

AA1029 = experiment: as above; conditions: P. falciparum in erythrocytes, SYBR Green DNA, 72 h; series mostly up to 12.8 µM
Method in brief: as §1

ATS189 = experiment: as above; conditions: P. falciparum in erythrocytes, SYBR Green DNA, 72 h; series mostly up to 12.8 µM
Method in brief: as §1

CP194 = experiment: as above; conditions: P. falciparum in erythrocytes, SYBR Green DNA, 72 h; series mostly up to 12.8 µM
Method in brief: as §1

CP265 = experiment: as above; conditions: P. falciparum in erythrocytes, SYBR Green DNA, 72 h; series mostly up to 12.8 µM
Method in brief: as §1

CP286 = experiment: as above; conditions: P. falciparum in erythrocytes, SYBR Green DNA, 72 h; series mostly up to 12.8 µM
Method in brief: as §1

CP297 = experiment: as above; conditions: P. falciparum in erythrocytes, SYBR Green DNA, 72 h; series mostly up to 12.8 µM
Method in brief: as §1

DIV30 = experiment: as above; conditions: P. falciparum in erythrocytes, SYBR Green DNA, 72 h; series mostly up to 12.8 µM
Method in brief: as §1

Dd2 = experiment: as above; conditions: P. falciparum in erythrocytes, SYBR Green DNA, 72 h; series mostly up to 12.8 µM
Method in brief: as §1

ECU = experiment: as above; conditions: P. falciparum in erythrocytes, SYBR Green DNA, 72 h; series mostly up to 12.8 µM
Method in brief: as §1

PAD = experiment: as above; conditions: P. falciparum in erythrocytes, SYBR Green DNA, 72 h; series mostly up to 12.8 µM
Method in brief: as §1

PC15 = experiment: as above; conditions: P. falciparum in erythrocytes, SYBR Green DNA, 72 h; series mostly up to 12.8 µM
Method in brief: as §1

TAB165 = experiment: as above; conditions: P. falciparum in erythrocytes, SYBR Green DNA, 72 h; series mostly up to 12.8 µM
Method in brief: as §1

Measured: Potency

Sequence of Luciferin 4-monooxygenase (Photinus pyralis) (P08659 whole entry, looked up): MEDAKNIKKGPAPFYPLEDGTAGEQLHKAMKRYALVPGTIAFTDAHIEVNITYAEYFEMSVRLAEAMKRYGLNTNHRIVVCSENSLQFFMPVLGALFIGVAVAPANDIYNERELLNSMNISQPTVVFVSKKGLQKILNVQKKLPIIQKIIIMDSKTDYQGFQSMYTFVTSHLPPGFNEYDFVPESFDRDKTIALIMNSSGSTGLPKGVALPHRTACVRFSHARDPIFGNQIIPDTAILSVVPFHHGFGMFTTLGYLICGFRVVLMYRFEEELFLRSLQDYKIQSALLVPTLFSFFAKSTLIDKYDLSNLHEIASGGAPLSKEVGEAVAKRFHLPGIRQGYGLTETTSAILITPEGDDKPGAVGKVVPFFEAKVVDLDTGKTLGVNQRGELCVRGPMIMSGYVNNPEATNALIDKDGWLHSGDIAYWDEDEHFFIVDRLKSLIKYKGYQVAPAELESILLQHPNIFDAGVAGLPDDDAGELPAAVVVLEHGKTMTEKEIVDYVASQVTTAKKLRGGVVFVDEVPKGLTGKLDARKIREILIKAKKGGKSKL

Cc1ccc2c(c1)c1c3n2CCN[C@H]3CCC1
active: CP237 12.6 µM | DIV14 6.01 µM | DIV17 12 µM
inactive: [1] | CP211 | CP268 | CP269 | P93_24

O=C(N/N=C\c1ccc([N+](=O)[O-])o1)c1ccc(O)cc1
active: AA1029 3.98 µM | ATS189 3.16 µM | CP194 3.61 µM | CP211 5.73 µM | CP237 2.51 µM | CP265 3.16 µM | CP268 5.73 µM | CP269 4.55 µM | CP286 2.51 µM | CP297 3.22 µM | DIV14 3.22 µM | DIV17 2.28 µM | DIV30 5.1 µM | Dd2 3.55 µM | ECU 1.78 µM | P93_24 2.82 µM | PAD 2.51 µM | PC15 2.82 µM | TAB165 3.16 µM
inactive: [1]

COc1ccc(C[C@@](C)(N)C(=O)O)cc1OC
inactive: all assays above

CC(=O)OCC(=O)[C@@]12OC(C)(C)O[C@@H]1C[C@H]1[C@H]3C[C@H](F)C4=CC(=O)C=C[C@@]4(C)[C@]3(F)[C@H](O)C[C@@]12C
inactive: all assays above

CCC(=O)O[C@@]1(C(=O)SCF)[C@@H](C)C[C@H]2[C@@H]3C[C@@H](F)C4=CC(=O)C=C[C@@]4(C)[C@]3(F)[C@@H](O)C[C@]21C
inactive: [1] | CP194 | CP211 | CP268 | CP286 | CP297
active: P93_24 3.55 µM | TAB165 3.16 µM

COc1cc2nc(N3CCN(C(=O)[C@@H]4COc5ccccc5O4)CC3)nc(N)c2cc1OC
inactive: [1] | ATS189 | CP265 | CP268 | PC15
active: DIV14 13.5 µM | DIV17 6.75 µM

CC(=O)[C@@H]1CC[C@@H]2[C@@H]3C[C@H](C)C4=CC(=O)CC[C@@]4(C)[C@H]3[C@H](O)C[C@]21C
not listed: CP297
inactive: all other assays above

C[C@H](N[C@@H](C)COc1ccccc1)[C@H](O)c1ccc(O)cc1
active: CP237 3.55 µM
not listed: DIV14 | DIV17 | CP297 | Dd2
inactive: all other assays above

CN(C)CCn1nnnc1SCC1=C(C(=O)O)N2C(=O)[C@@H](NC(=O)Cc3csc(N)n3)[C@@H]2SC1
inactive: [1] | AA1029 | CP194 | CP211 | CP237 | CP268 | CP286 | CP297 | Dd2

CCN[C@@H]1CN(CCCOC)S(=O)(=O)c2sc(S(N)(=O)=O)cc21
inactive: all assays above

Cc1ncc([N+](=O)[O-])n1C[C@H](O)CCl
inactive: all assays above

NS(=O)(=O)c1cc2c(cc1Cl)N[C@@H](C(Cl)Cl)NS2(=O)=O
inactive: all assays above

C1CCN2C[C@@H]3C[C@@H](CN4CCCC[C@H]34)[C@H]2C1
inactive: all assays above

C=CC1=C(C(=O)O)N2C(=O)[C@@H](NC(=O)/C(=N\OCC(=O)O)c3csc(N)n3)[C@@H]2SC1
not listed: CP268
inactive: all other assays above

C[C@@H]1O[C@H](O[C@@H]2\C=C/C=C\C=C/C=C\C[C@H](C)OC(=O)/C=C\[C@H]3O[C@@H]3C[C@H](O)C[C@]3(O)C[C@@H](O)[C@@H](C(=O)O)[C@H](C2)O3)[C@@H](O)[C@H](N)[C@@H]1O (stereo in doubt)
not listed: CP268
inactive: all other assays above

C[C@@H]1C[C@H](OC(=O)[C@@H](O)c2ccccc2)CC(C)(C)N1C
inactive: [1]

CCOC(=O)O[C@]1(C(=O)COC(=O)CC)CC[C@@H]2[C@@H]3CCC4=CC(=O)C=C[C@@]4(C)[C@H]3[C@H](O)C[C@]21C
inactive: all assays above

CC(=C(CCOP(=O)(O)O)SC(=O)c1ccccc1)N(C=O)Cc1cnc(C)nc1N
not listed: [1]
inactive: all other assays above

CCCCC[C@H](O)/C=C\[C@H]1[C@H](C/C=C\CCCC(=O)O)[C@@H](O)C[C@H]1O (tested in a mixture with another compound)
inactive: all assays above

CN[C@H]1[C@H](O)[C@@H](O[C@@H]2[C@H](O)[C@@H](O[C@H]3OC(CN)=CC[C@H]3N)[C@@H](N)C[C@H]2N)OC[C@@]1(C)O
not listed: [1]
inactive: all other assays above

CN[C@H]1[C@@H](O)[C@@H](NC)[C@@H]2O[C@@]3(O)C(=O)C[C@@H](C)O[C@H]3O[C@H]2[C@H]1O
inactive: all assays above

Cn1nnnc1SCC1=C(C(=O)O)N2C(=O)[C@@H](NC(=O)[C@@H](O)c3ccccc3)[C@@H]2SC1
inactive: all assays above

CO[C@H]1[C@H](O[C@H]2O[C@@H](C)[C@@H](O[C@@H]3C[C@](C)(O)[C@H](O)[C@H](C)O3)[C@@H](N(C)C)[C@@H]2O)[C@@H](CC=O)C[C@@H](C)[C@@H](O[C@H]2CC[C@H](N(C)C)[C@H](C)O2)/C=C\C=C/C[C@@H](C)OC(=O)C[C@H]1O
inactive: [1] | ATS189 | CP265 | DIV14 | DIV17 | DIV30 | Dd2 | ECU | PAD | PC15 | TAB165

CS(=O)(=O)c1ccc([C@H](O)[C@H](CF)NC(=O)C(Cl)Cl)cc1
inactive: [1]

NC[C@@H]1O[C@H](O[C@@H]2[C@H](O[C@@H]3O[C@H](CO)[C@@H](O)[C@@H]3O)[C@@H](O)[C@@H](N)C[C@H]2N)[C@@H](N)[C@H](O)[C@@H]1O
not listed: [1]
inactive: all other assays above

C=C1c2c(Cl)ccc(O)c2C(O)=C2C(=O)[C@@]3(O)C(O)=C(C(N)=O)C(=O)[C@@H](N(C)C)[C@@H]3[C@@H](O)[C@H]12
inactive: CP211 | CP265 | CP268 | CP269 | CP297 | DIV14 | DIV17 | DIV30 | PAD | PC15
active: Dd2 2.24 µM

Source: PubChem BioAssay (NCATS)
